The whole screen tested about 420,000 compounds, of which about 64,000 (15%) were called active. Inconclusive results (about 27%) are left out. Calls come from the whole dose curve; as a rule, active = well fitted inhibition curve with a large enough effect; inconclusive = small, poorly fitted or top-dose-only effect; inactive = flat fitted curve, though single readings scatter. Only a sample is shown. Entries that show only a call come without a potency.

This note sets out measurements from PubChem BioAssay AID686978 (National Center for Advancing Translational Sciences (NCATS), 2013).
Potency is the fitted concentration of half-maximal effect.

The test can be described thus: qHTS for Inhibitors of human tyrosyl-DNA phosphodiesterase 1 (TDP1): qHTS in cells in absence of CPT. Note: nearly all actives have a fitted effect of over 55% in size. The following applies: DT40 Tdp1-/- hTDP1 cells, no CPT, ATP luminescence, 48 h; activity change, negative = growth inhibition: at 46.2 µM (top of the series). An outline of the steps:
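Chicken DT40 Tdp1-/- cells complemented with human TDP1, screened without camptothecin (DMSO vehicle only), 400 cells/well. Compounds pin-transferred, cells incubated at 37 °C for at least 48 hr. Growth read as ATP-dependent luminescence (CellTiter-Glo, 30 min at RT).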
In the case of `CC(NC(=O)c1ccccc1SCC(=O)N1CCCC1)c1ccccc1` (stereo unspecified), the Potency entry was “inactive”.

As to `CCOc1ccc(C(=O)Nc2c3c(nn2-c2ccccc2)CS(=O)(=O)C3)cc1`, the Potency entry was “inactive”. With `COCCNC(=S)N(Cc1cccnc1)Cc1ccc(OC)c(OC)c1`, the Potency result was “inactive”. On to `O=C(COC(=O)C1(c2ccc(F)cc2)CCCC1)N1CCNC1=O`, for which the Potency entry is “inactive”.

As for `CNS(=O)(=O)c1ccc(NC(=O)Nc2ccc3c(c2)OCO3)cc1`, the Potency entry was “inactive”. `CCOc1ccc(NC(=O)c2ccc(NC(=O)C3CCCO3)cc2)cc1` (stereo unspecified): the Potency result is “inactive”. As for `Cc1ccc(S(=O)(=O)N2CCOCC2)cc1NC(=O)CSc1nnc(N)s1`, the Potency result was “inactive”. As for `O=C(O)C1=CCCN(CCON=C(c2ccccc2)c2ccccc2)C1`, the Potency entry is “inactive”. For `COc1ccc(C(C#N)(CC(=O)O)c2cnccn2)cc1OC` (stereo unspecified), the Potency result is “inactive”. For `COc1ccc2c(c1)C(c1cccs1)=NNC(c1cccnc1)=N2`, the Potency result is “inactive”. As to `Cc1cccc(C(=O)NCc2nnc(SC(C)C(=O)Nc3nnc(C)s3)n2C)c1` (stereo unspecified), the Potency result is “inactive”. For the compound `CSCCC(NS(=O)(=O)c1ccc2c(c1)oc(=O)n2C)C(=O)NCc1ccccc1` (stereo unspecified), the Potency entry was “inactive”.

For the compound `CCOC(=O)c1ccc(NC(=S)N2CCN(c3ccccn3)CC2)cc1`, the Potency result is “inactive”. Then `CCOC(=O)c1cnc2c(C)cc(C)cc2c1Nc1ccc(N2CCOCC2)cc1`, with 5.8 µM (active); and `Cc1ccccc1NC(=O)Cc1nc(COC(=O)c2cccnc2Cl)cs1`, with “inactive”.

On to `COc1ccc(NC(=S)NCCN2CCC(C)CC2)cc1`, for which the Potency entry was “inactive”.

With `O=c1c(-c2ccc(F)cc2)nc2cnc(N3CCOCC3)nc2n1-c1ccccc1`, the Potency entry is “inactive”. On to `CCc1cccc(C)c1NS(=O)(=O)c1cc(Br)cnc1N`, for which the Potency is 18.4 µM (active). The value for `CCC(C)(C)C1CCC(=NNC(=O)c2ccc(Br)o2)CC1` (stereo unspecified) was “inactive”.

On to `COCCCNC(=O)Cc1ccc(-n2c(C)nc3cccnc32)cc1`, for which the Potency result was “inactive”. Regarding `CCOc1ccc(-c2cc(C(=O)N/N=C/c3ccc(O)cc3)c3ccccc3n2)cc1`, the Potency is 0.651 µM (active). As for `O=C(CCC(=O)N1CC2CCCN2c2ccccc21)NCc1ccccc1Cl` (stereo unspecified), the Potency was 16.4 µM (active). For the compound `CCNC(=O)CC1C(=O)N(c2ccc(OC)cc2)C(=O)N1CCOC` (stereo unspecified), the Potency entry was “inactive”. As for `Cc1ccc(-c2noc(CNC(=O)c3ccoc3C)n2)cc1`, the Potency entry is “inactive”. As to `COc1cc(NC(=O)NCC2CCN(Cc3ccc(C)cc3)CC2)cc(OC)c1OC`, the Potency entry was “inactive”. As to `Cc1noc(C)c1NC(=O)Nc1cccc2c1O[C@H](CN(C)S(=O)(=O)c1c(C)noc1C)[C@@H](C)CN([C@H](C)CO)C2=O`, the Potency result was “inactive”. On to `O=C(COC(=O)c1ccc(F)cc1)Nc1ccc2c(c1)OCO2`, for which the Potency result was “inactive”. On to `CCOC(=O)CSc1nnc(-c2ccncc2)o1`, for which the Potency result was “inactive”. Turning to `CCOn1c(=O)c(=O)n(O)c2ccccc21`, the Potency entry is “inactive”. Take `CC(C)CC[n+]1ccn(C2=C([O-])c3ccccc3C(=O)/C2=N\S(=O)(=O)c2ccccc2)c1`: the Potency was 10.3 µM (active). For `O=C(COC(=O)/C=C/c1nc2ccccc2s1)Nc1ccccc1Oc1ccccc1`, the Potency result was “inactive”. On to `O=C(c1ccccc1)N1CCN(c2ccc([N+](=O)[O-])c(NCc3ccco3)c2)CC1`, for which the Potency was 16.4 µM (active).

With `Cc1ccc(C(=O)NNc2ncnc3ccccc23)cc1`, the Potency entry is “inactive”. The value for `CC(C)NC(=O)N1CCC2(CC1)CCN(C(=O)c1cccn1C)CC2` was “inactive”; that for `O=c1onc(-c2c(F)cccc2F)n1-c1ccccc1Cl` was “inactive”.

On to `CCC(c1nc2ccccc2[nH]1)n1c(=O)c(-c2cccs2)nc2ccccc21` (stereo unspecified), for which the Potency was 18.4 µM (active). For `COCCn1c(CN(Cc2ccccc2)Cc2ccccc2)nc2c1c(=O)n(C)c(=O)n2C`, the Potency is 25.9 µM (active).

Turning to `COc1ccc(NC(=O)N2CCCC(c3nc(-c4ccc(F)cc4)no3)C2)cc1` (stereo unspecified), the Potency entry was “inactive”. Then `CCOC(=O)c1cnc(Nc2nc3ccccc3o2)nc1CSC(=S)N1CCCCC1`, with 0.0326 µM (active); and `CC(C)(C)n1cnnc1Sc1ccc([N+](=O)[O-])cn1`, with “inactive”; and `O=C(c1ccc[nH]c1=S)N1CCN(S(=O)(=O)c2ccc(Br)cc2Cl)CC1`, with “inactive”. Then `CC(=O)NC(=S)Nc1ccc(NC(=S)NC(=O)c2ccc([N+](=O)[O-])cc2)cc1`, with “inactive”. As for `COc1ccccc1NC(=O)c1oc2ccccc2c1NC(=O)C(C)C`, the Potency was 16.4 µM (active).

Consider `COC(=O)N/N=C/c1c[n+]([O-])c2ccccc2[n+]1[O-]`, for which the Potency was 0.0422 µM (active). Take `C#CCSc1nnc(-c2sc3ccccc3c2Cl)o1`: the Potency entry is “inactive”. Take `Cn1c2c(c(=O)n(C)c1=O)C(c1ccc(O)cc1)Nc1ccccc1O2` (stereo unspecified): the Potency result is “inactive”. Turning to `CCC1OC(C2CC2)CC2=C1C(=O)OC(C)(C)O2` (stereo unspecified), the Potency entry was “inactive”. Then `COc1ccc(CC(=O)Nc2cc(S(=O)(=O)N3CCCCC3)ccc2N2CCN(C)CC2)cc1`, with “inactive”; and `COc1ccc(N(CC(=O)NC2CCCC2)C(=O)CS(=O)CC(=O)Nc2ccc3c(c2)OCO3)cc1` (stereo unspecified), with “inactive”; and `Cc1ccc(NC(=O)C/C(N)=N/O)cc1Cl`, with “inactive”. Take `O=C(CSc1ncnc2c1nnn2Cc1ccc(F)cc1)NC1CCCC1`: the Potency entry was “inactive”.

Turning to `CCN(C(=O)COC(=O)c1cc(S(=O)(=O)N2CCc3ccccc32)ccc1OC)C1CCS(=O)(=O)C1` (stereo unspecified), the Potency entry is “inactive”. Take `CCOC(=O)c1cnc2nc(SCc3ccccc3Cl)[nH]n2c1=O`: the Potency entry was “inactive”. The value for `O=C(NC(Cc1c[nH]c2ccccc12)C(=O)O)/C(=C/c1ccco1)NC(=O)c1ccccc1` (stereo unspecified) was “inactive”; that for `COc1ccccc1NC1=NC2(CCCC2)N=C(N)N1` was “inactive”. Turning to `O=C(Cn1nc(C(F)(F)F)c2c1CCC2)NCc1ccc(F)cc1`, the Potency entry was “inactive”. `COc1ccc(C(C)=O)cc1CSc1nc2nc(C)cc(C)n2n1`: the Potency result was “inactive”. For `O=C(CSc1nnc(-c2ccco2)n1-c1ccccc1)NCCc1ccccc1`, the Potency result was “inactive”.

For `C/C(CCc1ccccc1)=N\NC(=O)c1ccc(CN2CCOCC2)cc1`, the Potency result is “inactive”. As to `O=C(Nc1nccs1)C1CCCN1S(=O)(=O)c1cccc2cccnc12` (stereo unspecified), the Potency result was “inactive”.

On to `COc1cccc(NC(=O)CN(C)CC(=O)c2c(N)n(Cc3ccccc3)c(=O)n(C)c2=O)c1`, for which the Potency entry is “inactive”. `CCN(C(=O)CSc1nnnn1-c1ccc(OC)cc1)C1CCS(=O)(=O)C1` (stereo unspecified): the Potency entry was “inactive”. With `CCOc1ccc(-c2n[nH]c3c2C(c2ccccc2OC)N(c2ccc(Br)cc2)C3=O)cc1` (stereo unspecified), the Potency is 14.6 µM (active). The value for `NS(=O)(=O)c1ccc2nc(NC(=O)CS(=O)(=O)c3ccc(F)cc3)sc2c1` was “inactive”; that for `COc1ccccc1NC(=O)N1CCCC1C(=O)NCc1cccs1` (stereo unspecified) was “inactive”; that for `CCOC(=O)Cc1cccc(-c2cc(CCCCCCc3ccc(O[C@H]4O[C@H](COC(C)=O)[C@@H](OC(C)=O)[C@H](OC(C)=O)[C@@H]4OC(C)=O)c(-c4cccc(CC(=O)OCC)c4)c3)ccc2O[C@H]2O[C@H](COC(C)=O)[C@@H](OC(C)=O)[C@H](OC(C)=O)[C@@H]2OC(C)=O)c1` was “inactive”. `CC(=O)c1c(C)oc2ccc(NS(=O)(=O)c3ccc(C(=O)O)cc3)cc12`: the Potency result was “inactive”. Regarding `CC(=O)Nc1ccc(S(=O)(=O)NC(C)C(=O)OCC(=O)NC2CCCC2)cc1` (stereo unspecified), the Potency result was “inactive”. On to `CCCC(O)(CCC)C(=O)NN(C(=O)CCl)c1cccc(C)c1`, for which the Potency is 5.8 µM (active).

As for `CCC(C)OC(=O)C(C)Oc1ccc(-c2ccccc2)cc1` (stereo unspecified), the Potency entry was “inactive”. Take `COc1ccccc1-c1n[nH]nc1C1=CC(=O)CC(C)(C)C1`: the Potency entry is “inactive”. Consider `NC(c1csc(NC(=O)Nc2cccc(C(F)(F)F)c2)n1)C1CCCCC1` (stereo unspecified), for which the Potency is 20.6 µM (active). With `Cc1ccccc1NCC(=O)N/N=C\c1ccc([N+](=O)[O-])s1`, the Potency was 9.2 µM (active).

Consider `COC(=O)[C@@H]1C[C@H](NC(=O)c2ccccc2C(F)(F)F)CN1Cc1cccc(O)c1`, for which the Potency entry is “inactive”. Turning to `CCn1nc(C)c(CNC(=O)C2CCC(=O)N(Cc3cccc(F)c3)C2)c1C` (stereo unspecified), the Potency result is “inactive”.

Regarding `COc1ccc(-n2nnnc2SCC(=O)NCc2cccs2)cc1`, the Potency entry was “inactive”. Take `NC(=O)C1CCN(CC(O)CSc2ccc(F)cc2)CC1` (stereo unspecified): the Potency result is “inactive”. Turning to `CCOC(=O)C1(C)CCCN(C(=O)c2ccc(F)c(Cl)c2)C1` (stereo unspecified), the Potency is 20.6 µM (active). Take `COC(=O)c1cc2c(N)c(C(=O)c3ccc(Cl)cc3)sc2nc1C(OC)OC`: the Potency is 14.6 µM (active).

In the case of `COc1ccc(OC)c(C(=O)NC(CC(N)=O)c2ccc(N3CCC(N4CCCCC4)CC3)c([N+](=O)[O-])c2)c1` (stereo unspecified), the Potency result was “inactive”. The value for `CC1(C)CC(=O)C=C(NCCN2CCNCC2)C1` was “inactive”. Then `COc1ccc(S(=O)(=O)Nc2c(C)n(C)n(-c3ccccc3)c2=O)cc1`, with “inactive”; and `C#Cc1cc(N2CCN(C(=O)c3ccoc3)CC2)n2nc(-c3cccc(Cl)c3)cc2n1`, with 5.8 µM (active).

Turning to `CCC(c1nnnn1C1CCCC1)N1CCN(C(=O)c2ccco2)CC1` (stereo unspecified), the Potency entry is “inactive”. As for `O=C1Nc2c(Br)cc(Br)cc2C1(O)N1CCOCC1` (stereo unspecified), the Potency was 3.66 µM (active).

With `Cc1cccc(NC(=O)Cn2c(=O)n(CCC(C)C)c(=O)c3cccnc32)c1`, the Potency entry is “inactive”. For `O=C(NC1CCCCC1)C1CCCN(S(=O)(=O)c2cccs2)C1` (stereo unspecified), the Potency entry was “inactive”. In the case of `CC1Cc2cc(/C(O)=C3\C(=O)C(=O)N(Cc4cccnc4)C3c3ccccc3F)ccc2O1` (stereo unspecified), the Potency entry is “inactive”. Turning to `Cc1cc(-c2n[nH]c(=S)n2/N=C/c2ccco2)n[nH]1`, the Potency result is “inactive”. Turning to `Fc1c(F)c(C(F)(F)F)c(F)c(F)c1N1CCN(c2ccc3nnc(C(F)(F)F)n3n2)CC1`, the Potency is 23.1 µM (active).

Regarding `Cc1nc(N=C(N)N)nc2c(C)cccc12`, the Potency was 20.6 µM (active). Regarding `O=C(NN=Cc1ccc([N+](=O)[O-])cc1)C1CC1`, the Potency entry was “inactive”.

In the case of `O=C(CN1CCOCC1)Nc1cccc([N+](=O)[O-])c1`, the Potency entry was “inactive”. On to `O=C(NCCc1cccc(F)c1)C1CCCN(c2nc3ccccc3s2)C1` (stereo unspecified), for which the Potency was 23.1 µM (active).

For the compound `O=C(COC(=O)Cn1[nH]c(=O)c2ccccc2c1=O)Nc1ncc(Cl)cc1Cl`, the Potency entry was “inactive”. The value for `Cc1nn(-c2ccc(F)cc2)c(Cl)c1/C=C(/CCC(=O)O)c1nc2ccccc2s1` was “inactive”; that for `O=C(c1ccc(F)cc1)N1CCCC(C(=O)N2CCCCC2)C1` (stereo unspecified) was “inactive”; that for `Cn1c(SCC(=O)N2CCCC2)nnc1-c1ccc2c(c1)OCO2` was “inactive”. `COc1ccc(OCCn2ccnc2C)cc1`: the Potency entry is “inactive”. The value for `c1ccc(NCc2cccc3ccccc23)nc1` was “inactive”. `COc1ccc(Cl)cc1NC(=O)COC(=O)C(CC(C)C)N1C(=O)C2CC=CCC2C1=O` (stereo unspecified): the Potency is 18.4 µM (active). Regarding `O=C(CN1C(=O)NC2(CCc3ccccc32)C1=O)NC1CCCCC1` (stereo unspecified), the Potency result was “inactive”. `O=C(Nc1ccccc1C(=O)N1CCCCC1)c1ccco1`: the Potency result was “inactive”. On to `CCN(CC)CCCNC(=O)c1cn(C)c2ccc(S(=O)(=O)N(C)C3CCCCC3)cc2c1=O`, for which the Potency result is “inactive”.

As for `O=C1CCCCC(=O)c2ccccc2N1`, the Potency entry was “inactive”.

As to `COc1cccc(NC(=O)N2C3CCCC2CC(NC(C)=O)C3)c1` (stereo unspecified), the Potency result was “inactive”. Turning to `COC(=O)CC(CC(=O)OC)n1cccc1`, the Potency result was “inactive”. The value for `CCC(C)Sc1nnc(-c2c[nH]c3ccccc23)n1CCOC` (stereo unspecified) was “inactive”. Take `Cc1cccc(NC(=O)C2CCCN(C(=O)NCc3ccccc3)C2)c1C` (stereo unspecified): the Potency entry is “inactive”.

`C#CCOCCOCCOCCNc1nc(N2CCN(C(=O)C([C@@H](C)O)n3cc([C@@H](N)CCCCN)nn3)CC2)nc(N2CCN(C(=O)[C@H](CCCCN)n3cc(CN)nn3)CC2)n1` (stereo partly specified): the Potency result was “inactive”. Take `C[C@H]1CN([C@@H](C)CO)C(=O)CCCn2cc(nn2)CO[C@@H]1CN(C)S(=O)(=O)c1cccc(C#N)c1`: the Potency result was “inactive”.
